In publication PMC7862700, “An all-to-all approach to the identification of sequence-specific readers for epigenetic DNA modifications on cytosine”:

Legend:
Test in all cases: DAPPL (digital affinity profiling via proximity ligation, sequencing); 10 mM Tris-HCl pH 7.5, 50 mM NaCl, 1 mM DTT, 4% glycerol, room temperature, 30 min; GST-TFs on glutathione beads, 16-mer random dsDNA library, 0.1% formaldehyde crosslink after washing; high values mean tight binding
[1] = target: T1, FLI1 (Homo sapiens, UniProt Q01543 1-452); details: protein: recombinant; tags: N-terminal GST; dsDNA, one strand shown
T1 sequence: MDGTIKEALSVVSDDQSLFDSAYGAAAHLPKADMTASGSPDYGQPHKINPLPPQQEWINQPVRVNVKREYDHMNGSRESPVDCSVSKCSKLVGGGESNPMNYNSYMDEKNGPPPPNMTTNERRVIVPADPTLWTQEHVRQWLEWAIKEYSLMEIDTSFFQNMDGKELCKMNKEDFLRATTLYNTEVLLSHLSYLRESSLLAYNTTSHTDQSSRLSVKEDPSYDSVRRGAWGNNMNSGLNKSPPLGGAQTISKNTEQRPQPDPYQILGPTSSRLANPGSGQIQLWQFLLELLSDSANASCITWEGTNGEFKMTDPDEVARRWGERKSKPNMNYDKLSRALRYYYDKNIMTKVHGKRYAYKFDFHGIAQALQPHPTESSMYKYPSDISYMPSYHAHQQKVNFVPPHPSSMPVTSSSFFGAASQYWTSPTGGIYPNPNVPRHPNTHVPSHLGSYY
Method in brief: (§1)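 Human transcription factors carrying a GST fusion were produced in yeast, bound to glutathione beads, tagged with DNA barcodes and pooled together with a tag-only sample. Each pool was held with 200 nmole of a random double-stranded 16-mer DNA library in Tris/NaCl/DTT/glycerol buffer for 30 min at room temperature, then washed, crosslinked in 0.1% formaldehyde, proximity-ligated with BsaI/T4 ligase (1 h, 37 °C), PCR-amplified and sequenced on an Illumina NextSeq500. Binding signal is the read frequency of each hexamer for a given factor divided by its frequency in the tag-only sample.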

[2] = target: T2, ELK1 (Homo sapiens, UniProt P19419 1-428); details: protein: recombinant; tags: N-terminal GST; dsDNA, one strand shown
T2 sequence: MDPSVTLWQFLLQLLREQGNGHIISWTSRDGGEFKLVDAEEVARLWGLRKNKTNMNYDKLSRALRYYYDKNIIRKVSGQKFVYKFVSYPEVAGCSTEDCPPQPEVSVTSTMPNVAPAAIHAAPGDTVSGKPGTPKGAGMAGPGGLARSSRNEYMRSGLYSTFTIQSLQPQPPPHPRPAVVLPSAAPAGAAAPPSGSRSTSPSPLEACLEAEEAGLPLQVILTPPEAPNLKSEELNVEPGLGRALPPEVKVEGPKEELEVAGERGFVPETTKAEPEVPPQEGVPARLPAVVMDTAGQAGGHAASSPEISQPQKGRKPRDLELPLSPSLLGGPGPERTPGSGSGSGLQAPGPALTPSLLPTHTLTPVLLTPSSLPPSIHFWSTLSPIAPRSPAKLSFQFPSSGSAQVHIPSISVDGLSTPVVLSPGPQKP
Method in brief: as §1

[3] = target: T3, GABPA (Homo sapiens, UniProt Q06546 1-454); details: protein: recombinant; tags: N-terminal GST; dsDNA, one strand shown
T3 sequence: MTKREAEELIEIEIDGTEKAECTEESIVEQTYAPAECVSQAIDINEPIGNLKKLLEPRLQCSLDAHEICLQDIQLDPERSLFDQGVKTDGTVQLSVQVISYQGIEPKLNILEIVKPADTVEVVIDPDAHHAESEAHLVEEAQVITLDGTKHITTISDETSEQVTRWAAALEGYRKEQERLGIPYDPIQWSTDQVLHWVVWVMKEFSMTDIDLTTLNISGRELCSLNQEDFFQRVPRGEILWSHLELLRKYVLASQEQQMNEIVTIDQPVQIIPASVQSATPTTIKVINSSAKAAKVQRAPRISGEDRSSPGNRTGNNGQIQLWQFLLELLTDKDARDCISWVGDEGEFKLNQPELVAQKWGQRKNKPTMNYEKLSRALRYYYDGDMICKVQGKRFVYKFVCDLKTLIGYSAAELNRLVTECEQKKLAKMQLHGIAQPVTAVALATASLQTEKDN
Method in brief: as §1

[4] = target: T4, ERG (Homo sapiens, UniProt P11308 1-479); details: protein: recombinant; tags: N-terminal GST; dsDNA, one strand shown
T4 sequence: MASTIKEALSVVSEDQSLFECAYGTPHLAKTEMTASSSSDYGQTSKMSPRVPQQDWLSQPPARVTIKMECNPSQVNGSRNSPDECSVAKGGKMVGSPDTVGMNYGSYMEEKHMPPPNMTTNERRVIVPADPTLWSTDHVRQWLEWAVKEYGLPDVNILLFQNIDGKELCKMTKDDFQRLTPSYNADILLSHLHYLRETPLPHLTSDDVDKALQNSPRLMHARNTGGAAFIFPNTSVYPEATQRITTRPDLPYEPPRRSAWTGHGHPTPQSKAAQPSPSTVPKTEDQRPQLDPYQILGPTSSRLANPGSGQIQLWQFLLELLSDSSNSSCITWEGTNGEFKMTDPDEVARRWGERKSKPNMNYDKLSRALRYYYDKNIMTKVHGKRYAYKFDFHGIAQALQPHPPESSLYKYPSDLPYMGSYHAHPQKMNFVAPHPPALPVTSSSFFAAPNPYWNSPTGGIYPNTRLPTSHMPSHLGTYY
Method in brief: as §1

[5] = target: ELF1 (Homo sapiens, UniProt P32519 1-619); details: protein: recombinant; tags: N-terminal GST; dsDNA, one strand shown
Method in brief: as §1

[6] = target: T5, EHF (Homo sapiens, UniProt Q9NZC4 1-300); details: protein: recombinant; tags: N-terminal GST; dsDNA, one strand shown
T5 sequence: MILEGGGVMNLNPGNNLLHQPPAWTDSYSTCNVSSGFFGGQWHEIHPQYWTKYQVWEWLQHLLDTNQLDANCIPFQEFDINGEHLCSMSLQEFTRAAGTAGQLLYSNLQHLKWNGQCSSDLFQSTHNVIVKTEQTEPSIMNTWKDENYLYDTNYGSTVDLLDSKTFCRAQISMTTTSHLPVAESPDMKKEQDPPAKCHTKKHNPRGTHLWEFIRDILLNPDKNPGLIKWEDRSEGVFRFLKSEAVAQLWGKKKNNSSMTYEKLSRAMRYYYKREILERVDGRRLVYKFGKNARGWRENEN
Method in brief: as §1

[7] = target: SPI1 (Homo sapiens, UniProt P17947 1-270); details: protein: recombinant; tags: N-terminal GST; dsDNA, one strand shown
Method in brief: as §1

[8] = target: SPIB (Homo sapiens, UniProt Q01892 1-262); details: protein: recombinant; tags: N-terminal GST; dsDNA, one strand shown
Method in brief: as §1

[9] = target: T6, ELK3 (Homo sapiens, UniProt P41970 1-407); details: protein: recombinant; tags: N-terminal GST; dsDNA, one strand shown
T6 sequence: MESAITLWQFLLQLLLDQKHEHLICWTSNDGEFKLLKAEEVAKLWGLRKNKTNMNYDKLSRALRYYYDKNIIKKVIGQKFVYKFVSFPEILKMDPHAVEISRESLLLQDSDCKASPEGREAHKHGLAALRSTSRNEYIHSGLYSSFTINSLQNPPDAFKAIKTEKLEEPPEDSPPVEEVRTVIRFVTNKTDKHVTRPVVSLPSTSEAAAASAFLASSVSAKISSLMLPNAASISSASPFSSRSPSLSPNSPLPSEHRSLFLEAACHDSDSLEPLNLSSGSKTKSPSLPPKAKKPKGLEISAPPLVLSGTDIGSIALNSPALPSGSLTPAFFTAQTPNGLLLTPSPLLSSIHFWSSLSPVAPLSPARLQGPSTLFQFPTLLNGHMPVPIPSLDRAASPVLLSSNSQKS
Method in brief: as §1

[10] = target: T7, FEV (Homo sapiens, UniProt Q99581 1-238); details: protein: recombinant; tags: N-terminal GST; dsDNA, one strand shown
T7 sequence: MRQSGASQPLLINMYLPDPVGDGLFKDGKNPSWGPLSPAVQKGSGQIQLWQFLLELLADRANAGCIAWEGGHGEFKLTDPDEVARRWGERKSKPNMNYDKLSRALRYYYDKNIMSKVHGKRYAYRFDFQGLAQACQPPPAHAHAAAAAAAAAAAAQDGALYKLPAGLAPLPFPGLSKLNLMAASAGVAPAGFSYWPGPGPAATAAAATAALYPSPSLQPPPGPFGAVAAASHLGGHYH
Method in brief: as §1

[11] = target: ETV5 (Homo sapiens, UniProt P41161 1-510); details: protein: recombinant; tags: N-terminal GST; dsDNA, one strand shown
Method in brief: as §1

[12] = target: HSF1 (Homo sapiens, UniProt Q00613 1-529); details: protein: recombinant; tags: N-terminal GST; chain copies: 3; dsDNA, one strand shown
Method in brief: as §1

[13] = target: T8, SPIC (Homo sapiens, UniProt Q8N5J4 1-248); details: protein: recombinant; tags: N-terminal GST; dsDNA, one strand shown
T8 sequence: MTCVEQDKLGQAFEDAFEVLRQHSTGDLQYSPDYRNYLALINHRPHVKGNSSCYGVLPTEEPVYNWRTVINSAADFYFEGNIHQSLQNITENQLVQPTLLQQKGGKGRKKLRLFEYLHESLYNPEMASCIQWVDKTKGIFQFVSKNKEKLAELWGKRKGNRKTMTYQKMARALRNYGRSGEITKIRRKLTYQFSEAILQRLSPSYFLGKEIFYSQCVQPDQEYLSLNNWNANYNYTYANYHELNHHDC
Method in brief: as §1

[14] = target: ELF4 (Homo sapiens, UniProt Q99607 1-663); details: protein: recombinant; tags: N-terminal GST; dsDNA, one strand shown
Method in brief: as §1

[15] = target: T9, ELK4 (Homo sapiens, UniProt P28324-2 1-405); details: protein: recombinant; tags: N-terminal GST; dsDNA, one strand shown
T9 sequence: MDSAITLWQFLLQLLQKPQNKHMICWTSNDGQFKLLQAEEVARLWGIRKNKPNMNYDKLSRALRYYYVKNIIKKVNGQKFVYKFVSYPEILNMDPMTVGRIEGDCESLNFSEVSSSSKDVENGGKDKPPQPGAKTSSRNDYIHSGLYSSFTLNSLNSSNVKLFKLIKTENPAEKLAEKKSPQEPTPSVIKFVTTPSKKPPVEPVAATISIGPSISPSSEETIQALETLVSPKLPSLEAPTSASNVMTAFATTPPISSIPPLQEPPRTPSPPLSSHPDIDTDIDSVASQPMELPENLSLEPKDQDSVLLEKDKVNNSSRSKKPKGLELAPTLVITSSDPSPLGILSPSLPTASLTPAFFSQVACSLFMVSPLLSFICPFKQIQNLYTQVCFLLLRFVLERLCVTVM
Method in brief: as §1

[16] = target: T10, ETV2 (Homo sapiens, UniProt O00321 1-342); details: protein: recombinant; tags: N-terminal GST; dsDNA, one strand shown
T10 sequence: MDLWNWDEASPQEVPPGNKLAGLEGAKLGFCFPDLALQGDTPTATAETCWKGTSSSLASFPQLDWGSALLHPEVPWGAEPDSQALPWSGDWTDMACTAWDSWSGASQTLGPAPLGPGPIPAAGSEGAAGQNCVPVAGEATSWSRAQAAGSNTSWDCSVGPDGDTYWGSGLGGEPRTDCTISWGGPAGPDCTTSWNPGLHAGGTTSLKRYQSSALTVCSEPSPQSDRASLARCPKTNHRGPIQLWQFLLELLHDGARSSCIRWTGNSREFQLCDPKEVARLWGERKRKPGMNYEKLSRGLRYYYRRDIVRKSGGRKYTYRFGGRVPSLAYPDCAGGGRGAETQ
Method in brief: as §1

[17] = target: T11, ELF3 (Homo sapiens, UniProt P78545 1-371); details: protein: recombinant; tags: N-terminal GST; dsDNA, one strand shown
T11 sequence: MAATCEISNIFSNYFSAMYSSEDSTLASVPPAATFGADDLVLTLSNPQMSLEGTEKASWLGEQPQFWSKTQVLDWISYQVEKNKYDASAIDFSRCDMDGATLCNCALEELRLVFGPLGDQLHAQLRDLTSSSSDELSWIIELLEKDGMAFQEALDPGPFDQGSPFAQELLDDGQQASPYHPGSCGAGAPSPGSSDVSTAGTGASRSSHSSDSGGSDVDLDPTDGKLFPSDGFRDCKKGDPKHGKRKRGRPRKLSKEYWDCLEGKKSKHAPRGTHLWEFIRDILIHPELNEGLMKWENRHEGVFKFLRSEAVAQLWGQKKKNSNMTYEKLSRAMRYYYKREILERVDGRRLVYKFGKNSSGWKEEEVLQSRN
Method in brief: as §1

[18] = target: CRX (Homo sapiens, UniProt O43186 1-299); details: protein: recombinant; tags: N-terminal GST; dsDNA, one strand shown
Method in brief: as §1

[19] = target: ETV1 (Homo sapiens, UniProt P50549 1-477); details: protein: recombinant; tags: N-terminal GST; dsDNA, one strand shown
Method in brief: as §1

ELF4, sequence (Q99607 whole entry): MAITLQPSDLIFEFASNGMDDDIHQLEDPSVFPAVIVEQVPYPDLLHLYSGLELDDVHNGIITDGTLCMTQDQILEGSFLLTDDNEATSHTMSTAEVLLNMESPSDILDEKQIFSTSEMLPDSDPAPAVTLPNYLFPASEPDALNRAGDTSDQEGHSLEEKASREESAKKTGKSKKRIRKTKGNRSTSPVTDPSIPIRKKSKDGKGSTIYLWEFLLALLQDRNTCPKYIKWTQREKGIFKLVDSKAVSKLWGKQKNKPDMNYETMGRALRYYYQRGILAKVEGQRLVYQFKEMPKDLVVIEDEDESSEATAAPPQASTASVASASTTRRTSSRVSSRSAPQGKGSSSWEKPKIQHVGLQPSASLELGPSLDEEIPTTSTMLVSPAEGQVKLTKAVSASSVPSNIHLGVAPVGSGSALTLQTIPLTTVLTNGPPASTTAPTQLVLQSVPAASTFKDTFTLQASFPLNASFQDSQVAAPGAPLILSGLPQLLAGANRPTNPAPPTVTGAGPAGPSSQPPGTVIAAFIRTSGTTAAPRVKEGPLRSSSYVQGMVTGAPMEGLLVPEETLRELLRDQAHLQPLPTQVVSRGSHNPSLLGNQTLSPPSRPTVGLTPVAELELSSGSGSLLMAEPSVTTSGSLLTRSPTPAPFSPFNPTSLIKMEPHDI
ELF1, sequence (P32519 whole entry): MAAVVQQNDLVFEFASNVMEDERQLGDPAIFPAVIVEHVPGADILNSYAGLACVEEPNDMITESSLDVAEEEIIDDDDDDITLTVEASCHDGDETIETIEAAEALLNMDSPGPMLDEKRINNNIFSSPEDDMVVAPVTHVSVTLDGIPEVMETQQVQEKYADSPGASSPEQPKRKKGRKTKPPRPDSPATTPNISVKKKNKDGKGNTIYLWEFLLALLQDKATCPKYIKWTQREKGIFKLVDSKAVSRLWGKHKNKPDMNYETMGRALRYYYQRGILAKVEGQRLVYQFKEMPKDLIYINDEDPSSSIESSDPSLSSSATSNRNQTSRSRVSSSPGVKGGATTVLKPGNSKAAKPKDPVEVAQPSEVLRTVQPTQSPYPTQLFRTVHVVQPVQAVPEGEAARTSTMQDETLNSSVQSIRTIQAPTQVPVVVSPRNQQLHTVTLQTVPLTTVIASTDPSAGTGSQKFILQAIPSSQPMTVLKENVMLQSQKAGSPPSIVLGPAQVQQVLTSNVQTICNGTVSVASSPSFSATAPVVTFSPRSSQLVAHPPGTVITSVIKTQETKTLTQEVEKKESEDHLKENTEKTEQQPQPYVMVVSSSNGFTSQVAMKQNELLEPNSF
HSF1, sequence (Q00613 whole entry): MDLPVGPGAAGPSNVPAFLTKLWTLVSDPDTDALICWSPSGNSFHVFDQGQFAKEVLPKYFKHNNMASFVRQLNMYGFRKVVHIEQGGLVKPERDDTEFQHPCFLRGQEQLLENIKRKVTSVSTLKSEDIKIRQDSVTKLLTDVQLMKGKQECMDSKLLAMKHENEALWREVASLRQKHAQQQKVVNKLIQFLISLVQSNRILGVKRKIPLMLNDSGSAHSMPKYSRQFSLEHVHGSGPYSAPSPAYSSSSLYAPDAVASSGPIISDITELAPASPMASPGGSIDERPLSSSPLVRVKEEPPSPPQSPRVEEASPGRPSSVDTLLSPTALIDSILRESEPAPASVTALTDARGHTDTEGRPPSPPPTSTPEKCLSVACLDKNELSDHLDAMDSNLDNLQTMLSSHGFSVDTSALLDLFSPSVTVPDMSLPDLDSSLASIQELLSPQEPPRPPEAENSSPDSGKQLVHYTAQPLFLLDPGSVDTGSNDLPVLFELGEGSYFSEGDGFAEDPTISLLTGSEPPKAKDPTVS
ETV1, sequence (P50549 whole entry): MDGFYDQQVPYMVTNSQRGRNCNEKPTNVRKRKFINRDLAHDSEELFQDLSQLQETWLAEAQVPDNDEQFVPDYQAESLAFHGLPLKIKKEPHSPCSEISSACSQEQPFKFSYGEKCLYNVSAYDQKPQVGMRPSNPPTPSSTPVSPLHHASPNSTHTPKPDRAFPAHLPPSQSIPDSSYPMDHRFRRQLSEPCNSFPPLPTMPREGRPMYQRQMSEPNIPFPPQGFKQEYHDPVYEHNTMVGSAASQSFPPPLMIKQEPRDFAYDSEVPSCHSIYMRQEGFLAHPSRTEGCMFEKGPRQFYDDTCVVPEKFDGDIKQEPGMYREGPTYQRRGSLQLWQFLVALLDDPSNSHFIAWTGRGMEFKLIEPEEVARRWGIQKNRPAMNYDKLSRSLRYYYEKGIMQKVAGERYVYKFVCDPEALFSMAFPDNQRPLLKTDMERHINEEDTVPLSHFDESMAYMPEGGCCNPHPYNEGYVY
SPIB, sequence (Q01892 whole entry): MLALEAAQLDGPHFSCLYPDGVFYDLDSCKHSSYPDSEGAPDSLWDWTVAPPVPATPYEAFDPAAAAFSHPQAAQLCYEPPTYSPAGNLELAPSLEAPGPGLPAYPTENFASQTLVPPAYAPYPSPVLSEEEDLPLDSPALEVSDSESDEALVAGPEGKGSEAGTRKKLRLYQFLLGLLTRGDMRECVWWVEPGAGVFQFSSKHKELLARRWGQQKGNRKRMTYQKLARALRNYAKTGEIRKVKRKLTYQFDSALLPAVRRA
CRX, sequence (O43186 whole entry): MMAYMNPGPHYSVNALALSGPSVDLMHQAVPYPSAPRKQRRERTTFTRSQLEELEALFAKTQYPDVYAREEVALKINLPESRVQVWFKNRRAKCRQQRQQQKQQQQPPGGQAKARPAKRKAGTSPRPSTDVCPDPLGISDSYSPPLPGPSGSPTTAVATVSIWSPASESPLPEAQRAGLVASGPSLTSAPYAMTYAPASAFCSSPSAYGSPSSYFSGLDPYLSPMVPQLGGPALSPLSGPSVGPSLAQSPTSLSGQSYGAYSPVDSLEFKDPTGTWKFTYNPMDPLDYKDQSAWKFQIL
ETV5, sequence (P41161 whole entry): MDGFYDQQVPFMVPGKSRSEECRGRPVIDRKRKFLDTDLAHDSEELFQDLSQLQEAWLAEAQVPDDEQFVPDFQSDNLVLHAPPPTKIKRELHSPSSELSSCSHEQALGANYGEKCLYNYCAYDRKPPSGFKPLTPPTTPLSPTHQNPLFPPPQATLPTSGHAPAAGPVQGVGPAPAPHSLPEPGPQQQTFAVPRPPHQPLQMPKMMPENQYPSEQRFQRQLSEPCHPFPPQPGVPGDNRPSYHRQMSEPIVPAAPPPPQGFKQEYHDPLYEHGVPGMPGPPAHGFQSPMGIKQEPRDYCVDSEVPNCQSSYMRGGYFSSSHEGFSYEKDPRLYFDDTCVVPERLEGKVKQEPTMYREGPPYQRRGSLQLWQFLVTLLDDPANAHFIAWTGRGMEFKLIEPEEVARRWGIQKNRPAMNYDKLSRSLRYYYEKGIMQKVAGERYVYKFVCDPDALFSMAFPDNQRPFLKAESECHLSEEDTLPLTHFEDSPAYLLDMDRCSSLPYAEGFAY

GCTTAT
binding signal [1]: 1.33 fold enrichment (6-mer frequency, TF over GST control) | binding signal [2]: 1.21 fold enrichment (6-mer frequency, TF over GST control) | binding signal [3]: 1.28 fold enrichment (6-mer frequency, TF over GST control) | binding signal [4]: 1.18 fold enrichment (6-mer frequency, TF over GST control) | binding signal [5]: 1.28 fold enrichment (6-mer frequency, TF over GST control) | binding signal [6]: 1.12 fold enrichment (6-mer frequency, TF over GST control) | binding signal [7]: 1.3 fold enrichment (6-mer frequency, TF over GST control) | binding signal [8]: 1.31 fold enrichment (6-mer frequency, TF over GST control) | binding signal [9]: 1.16 fold enrichment (6-mer frequency, TF over GST control) | binding signal [10]: 1.21 fold enrichment (6-mer frequency, TF over GST control) | binding signal [11]: 1.23 fold enrichment (6-mer frequency, TF over GST control) | binding signal [12]: 1.89 fold enrichment (6-mer frequency, TF over GST control) | binding signal [13]: 1.42 fold enrichment (6-mer frequency, TF over GST control) | binding signal [14]: 1.23 fold enrichment (6-mer frequency, TF over GST control) | binding signal [15]: 1.28 fold enrichment (6-mer frequency, TF over GST control) | binding signal [16]: 1.11 fold enrichment (6-mer frequency, TF over GST control) | binding signal [17]: 1.29 fold enrichment (6-mer frequency, TF over GST control) | binding signal [18]: 2.89 fold enrichment (6-mer frequency, TF over GST control) | binding signal [19]: 1.35 fold enrichment (6-mer frequency, TF over GST control)
